Source: PubChem BioAssay (NCI)
This is part of a sample that, as a whole, favours compounds with a hit. Of some 83,000 tested, about 20% had one in any assay.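 Plates (96-well) were seeded with cells, treated with compound at one concentration, and incubated for 48 hours before percent growth was determined.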 Unmarked numbers belong to inactive results. Active and inactive are the calls of the source. How the source made its calls: active means growth percent below 10; inactive means the rest.

Columns and labels:
Test in all cases: NCI-60 one-dose screen, 48 h (100 = growth as untreated, 0 = no growth, -100 = all killed)
Settings in all cases: 10 µM unless noted
[1] = system: SK-MEL-2 melanoma
[2] = system: SN12C renal
[3] = system: UO-31 renal
[4] = system: TK-10 renal
[5] = system: ACHN renal
[6] = system: CAKI-1 renal
[7] = system: A498 renal
[8] = system: MOLT-4 leukemia
[9] = system: SR leukemia
[10] = system: RPMI-8226 leukemia
[11] = system: OVCAR-8 ovarian
[12] = system: OVCAR-5 ovarian
[13] = system: OVCAR-4 ovarian
[14] = system: SK-OV-3 ovarian
[15] = system: IGROV1 ovarian
[16] = system: OVCAR-3 ovarian
[17] = system: HS 578T breast
[18] = system: NCI/ADR-RES ovarian
[19] = system: CCRF-CEM leukemia
[20] = system: EKVX NSCLC

| SMILES | growth [1] [%] | growth [2] | growth [3] | growth [4] | growth [5] | growth [6] | growth [7] | growth [8] | growth [9] | growth [10] | growth [11] | growth [12] | growth [13] | growth [14] | growth [15] | growth [16] | growth [17] | growth [18] | growth [19] | growth [20] |
| --- | --- | --- | --- | --- | --- | --- | --- | --- | --- | --- | --- | --- | --- | --- | --- | --- | --- | --- | --- | --- |
| Clc1ccc2[nH]c3c(NCCCN4CCOCC4)ncnc3c2c1 | 94.5 | 82.5% | 57.2% | 78.3% | 45.1% | 75.9% | 58.4% | 53.5% | -24.2% (active) | 52.6% | 66.5% | 90.8% | 77.5% | 81.5% | 63.1% | 85.3% | 102% | 65.9% |  |  |
| Cc1nc(C)c(-c2nn3c(-c4cccc(F)c4)nnc3s2)s1 | 102 | 97.6% | 83.9% |  | 117% | 103% | 67.5% | 87% | 69.3% | 96.2% | 94.7% | 112% | 112% | 104% | 106% | 113% | 105% | 91.3% | 90.4% |  |
| CC(=O)Nc1nccs1 |  | 97.2% | 84.7% | 99.9% | 98.1% | 101% | 73.6% | 103% | 111% | 102% | 103% | 84.3% | 117% | 98.8% | 94.7% | 99.6% | 91.7% | 94.3% | 96.4% | 92.2% |
| COc1cc2oc(-c3cccc(C(=O)Nc4ccc(C#N)cc4)c3)cc(=O)c2c(O)c1OC | 74.4 |  | 55.3% | 50.5% | 38.7% | 85.2% | 86.7% | 88.3% | 62.2% | 51.3% | 29.1% | 66.5% | 11.7% |  | 84.6% | 51.3% | 83.4% | 51.2% | 88.5% |  |
| C(=C\c1nc2ccccc2[nH]1)/c1nc2ccccc2[nH]1 | 107 |  | 81.8% | 143% | 93.3% | 96.6% | 83.7% | 80.4% | 93.3% | 89.9% | 97.6% | 111% | 97.1% | 98.4% | 93.1% | 109% | 100% | 94.3% | 93.5% |  |
| CCC(=O)OC1=C(C)SC2=NC(c3ccc(Cl)c(Cl)c3)=CC(c3cc(OC)c(OC)c(OC)c3)N21 (stereo not drawn) | 107 | 95.3% |  | 133% | 102% | 87.8% | 116% | 99.3% | 103% | 95.8% |  | 102% | 98.1% | 105% | 106% | 108% | 101% | 105% | 90.7% |  |
| CCNCCNc1cc(-c2cccc(C(F)(F)F)c2)c(C#N)c2nc3ccccc3n12 |  | -47% (active) | -81.8% (active) | -92.9% (active) | -100% (active) | -70.8% (active) | 81.4% | -33.2% (active) | -37.5% (active) | -29.3% (active) | -39.7% (active) | -79.3% (active) | -83% (active) | -97.2% (active) | -74.2% (active) | -86.7% (active) | -48.3% (active) | -55% (active) | -12.3% (active) | -89.5% (active) |
| CN1CCN(c2ccc(Nc3ncc(Cl)c(NC[C@@H]4CCCO4)n3)cc2)CC1 |  | 28.2% | -15.6% (active) | 23.6% | 1.78% (active) | 26.6% | -25% (active) | 16.8% | -0.801% (active) | 29.5% | 27.5% | 18.1% | 29.7% | 28.6% | 23.4% | 42.8% | 6.95% (active) | 31.3% | 28% | 39% |
| CN(C)c1ccc2cc(-c3ccc(Cl)c(Cl)c3)c(N)nc2c1 |  | 40.9% | 33.2% | 27.9% | 52.3% | 39.5% | 40.9% | 31% | -29% (active) | 13.3% | 21% | 55.4% | 9.09% (active) | 60.4% | 42% | 31% | 62.4% | 15.9% | 58% | 26.3% |
| COc1ccc(/C(C)=N/NS(=O)(=O)c2ccc(C)cc2)cc1OC | 122 |  |  | 104% | 103% | 90.4% | 87.2% | 98.2% | 137% | 95.3% | 104% | 109% | 107% | 86.8% | 114% | 110% | 97.2% | 101% | 102% |  |
| Nc1nc(N)c(-c2ccc(Cl)cc2)c(/C=C/c2ccc([N+](=O)[O-])cc2)n1 | 88.7 | 93.6% | 41.7% | 109% | 90.8% | 86.3% | -3.32% (active) |  | 44% | 67% | 89.2% | 108% | 77.3% |  | 22.4% | 75.9% | 60.5% | 68.3% | 34.8% |  |
| O=C(c1ccccc1)c1ccc(Cl)c([N+](=O)[O-])c1 | 95.3 | 97% | -87.9% (active) | 107% |  | -2.29% (active) | 57.1% | 11.9% | -3.1% (active) | 82.3% | 97.8% | 99.1% | 99.5% | 108% | 43.6% | 75.7% | 87.7% | 108% | 13.5% |  |
| CCCCNC(=O)NS(=O)(=O)c1ccc(N2N=C(c3ccc(C)cc3C)CC2c2ccc(N(C)C)cc2)cc1 (stereo not drawn) | 78 | 59.4% |  | 83% | 48.6% | 63% | 62.6% | 48.4% |  | 34.2% | 57.7% | 84.6% | 64% | 97.7% | 89.9% | 51.2% | 88.1% | 46.8% | 43.3% |  |
| O=C1C2=C(CCN(Cc3ccccc3)C2)N2CCN=C2N1Cc1ccc(F)cc1F |  | 28.8% | 32.5% | 44.8% | 35.6% | 32.9% | 14.6% | 74.1% | 55.5% | 19.3% | 17.4% | 56.4% | -2.31% (active) | 27.8% | 47.5% | 26.8% | 45.8% | 20.1% | 56.7% | 30.2% |
| N[C@H]1CCC[C@@H]1NCCCCN1C(=O)c2cccc3cccc(c23)C1=O |  | 63.9% | 60.3% | 65.8% | 44.9% | 84.4% | 40.5% | 20.2% | 20% | 75.1% | 39.9% | 74% | 36% | 95.2% | 39.3% | 61.3% | 68.2% | 79.1% | 84.5% | 84.6% |
| CCOC(=O)c1sc2ccc(NCc3nc[nH]c3C)cc2c1NC(=O)c1cc(OC)c(OC)c(OC)c1 | 84.1 |  | 70.4% | 150% | 65.1% | 96% | 101% | 88.2% | 10.4% | 80.1% |  | 96.7% | 74% | 98.1% | 89.5% | 94% | 99.2% | 91.7% | 52.2% |  |
